Results on one sequence are retold here after paper PMC7862700, “An all-to-all approach to the identification of sequence-specific readers for epigenetic DNA modifications on cytosine”.

Holding throughout (experiment): DAPPL (digital affinity profiling via proximity ligation, sequencing); 10 mM Tris-HCl pH 7.5, 50 mM NaCl, 1 mM DTT, 4% glycerol, room temperature, 30 min; GST-TFs on glutathione beads, 16-mer random dsDNA library, 0.1% formaldehyde crosslink after washing; high values mean tight binding
The target in one assay is T1, FLI1 (Homo sapiens, UniProt Q01543 1-452).
T1 sequence: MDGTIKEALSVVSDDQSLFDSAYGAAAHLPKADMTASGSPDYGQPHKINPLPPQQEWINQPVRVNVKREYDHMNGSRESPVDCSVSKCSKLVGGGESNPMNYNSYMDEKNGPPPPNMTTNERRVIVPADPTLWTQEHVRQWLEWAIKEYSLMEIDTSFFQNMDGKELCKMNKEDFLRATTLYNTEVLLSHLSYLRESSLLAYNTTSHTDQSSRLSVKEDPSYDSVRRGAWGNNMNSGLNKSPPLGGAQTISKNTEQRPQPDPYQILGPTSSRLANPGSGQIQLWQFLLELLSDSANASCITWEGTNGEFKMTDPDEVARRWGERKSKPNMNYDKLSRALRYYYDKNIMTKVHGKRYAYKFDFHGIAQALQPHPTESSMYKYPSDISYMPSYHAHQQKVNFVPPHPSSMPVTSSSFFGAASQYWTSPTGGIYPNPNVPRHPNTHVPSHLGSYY
Particulars: protein: recombinant; tags: N-terminal GST; dsDNA, one strand shown. The method, boiled down: (§1)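 After expression in yeast as GST fusions, human transcription factors were bound to glutathione beads, DNA-barcoded and mixed with a tag-only sample. The pools were incubated with 200 nmole of a 16-mer random double-stranded DNA library in Tris/NaCl/DTT/glycerol buffer (30 min, room temperature), washed and crosslinked with 0.1% formaldehyde. Proximity ligation with BsaI/T4 ligase ran for 1 h at 37 °C, before PCR amplification and sequencing on an Illumina NextSeq500. Binding signal is a hexamer's read frequency for a factor divided by its frequency for the tag-only sample.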

A further assay concerns the target T2, ELK1 (Homo sapiens, UniProt P19419 1-428).
T2 sequence: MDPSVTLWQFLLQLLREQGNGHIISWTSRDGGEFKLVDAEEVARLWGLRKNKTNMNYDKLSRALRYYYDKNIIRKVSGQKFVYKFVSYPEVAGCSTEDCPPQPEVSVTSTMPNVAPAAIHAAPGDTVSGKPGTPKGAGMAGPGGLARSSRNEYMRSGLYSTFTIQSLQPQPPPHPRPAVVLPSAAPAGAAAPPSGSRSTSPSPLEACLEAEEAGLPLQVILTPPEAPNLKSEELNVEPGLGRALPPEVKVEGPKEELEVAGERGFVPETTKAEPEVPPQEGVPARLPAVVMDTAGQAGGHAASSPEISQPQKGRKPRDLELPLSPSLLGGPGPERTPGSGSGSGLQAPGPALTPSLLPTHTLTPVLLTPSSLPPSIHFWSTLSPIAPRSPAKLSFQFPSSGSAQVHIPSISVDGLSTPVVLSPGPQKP
Particulars: protein: recombinant; tags: N-terminal GST; dsDNA, one strand shown. The gist of the method: as §1

A further assay deals with T3, GABPA (Homo sapiens, UniProt Q06546 1-454).
T3 sequence: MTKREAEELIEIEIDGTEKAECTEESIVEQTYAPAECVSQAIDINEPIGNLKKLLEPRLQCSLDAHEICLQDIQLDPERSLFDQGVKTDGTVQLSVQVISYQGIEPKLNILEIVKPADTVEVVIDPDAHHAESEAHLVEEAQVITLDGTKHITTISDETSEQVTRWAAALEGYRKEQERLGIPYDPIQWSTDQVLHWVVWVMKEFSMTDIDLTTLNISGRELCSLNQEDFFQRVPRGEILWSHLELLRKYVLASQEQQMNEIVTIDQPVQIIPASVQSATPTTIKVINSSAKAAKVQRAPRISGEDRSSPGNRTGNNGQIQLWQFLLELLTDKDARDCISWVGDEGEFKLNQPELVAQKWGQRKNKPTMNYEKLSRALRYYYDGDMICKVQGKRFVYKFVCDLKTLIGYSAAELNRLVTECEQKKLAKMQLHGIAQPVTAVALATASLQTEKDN
Particulars: protein: recombinant; tags: N-terminal GST; dsDNA, one strand shown. The method, boiled down: as §1

The next assay has as its target T4, ERG (Homo sapiens, UniProt P11308 1-479).
T4 sequence: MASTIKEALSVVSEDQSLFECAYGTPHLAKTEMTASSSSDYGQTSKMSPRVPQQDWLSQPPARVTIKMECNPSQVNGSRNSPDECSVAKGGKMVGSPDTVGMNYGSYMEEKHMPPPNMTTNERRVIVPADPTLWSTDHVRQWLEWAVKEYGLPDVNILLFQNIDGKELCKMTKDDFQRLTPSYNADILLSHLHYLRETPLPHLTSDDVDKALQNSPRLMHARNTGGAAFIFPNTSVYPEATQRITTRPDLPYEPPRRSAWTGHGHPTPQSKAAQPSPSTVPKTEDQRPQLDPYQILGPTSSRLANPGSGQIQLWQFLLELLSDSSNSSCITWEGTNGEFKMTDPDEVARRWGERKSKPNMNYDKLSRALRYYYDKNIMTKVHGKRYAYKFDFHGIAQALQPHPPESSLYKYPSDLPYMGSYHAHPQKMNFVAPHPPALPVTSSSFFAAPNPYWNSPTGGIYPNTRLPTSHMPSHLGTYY
Particulars: protein: recombinant; tags: N-terminal GST; dsDNA, one strand shown. The gist of the method:
as §1

The next assay addresses ELF1 (Homo sapiens, UniProt P32519 1-619). Particulars: protein: recombinant; tags: N-terminal GST; dsDNA, one strand shown. The gist of the method: as §1
Another assay deals with T5, EHF (Homo sapiens, UniProt Q9NZC4 1-300).
T5 sequence: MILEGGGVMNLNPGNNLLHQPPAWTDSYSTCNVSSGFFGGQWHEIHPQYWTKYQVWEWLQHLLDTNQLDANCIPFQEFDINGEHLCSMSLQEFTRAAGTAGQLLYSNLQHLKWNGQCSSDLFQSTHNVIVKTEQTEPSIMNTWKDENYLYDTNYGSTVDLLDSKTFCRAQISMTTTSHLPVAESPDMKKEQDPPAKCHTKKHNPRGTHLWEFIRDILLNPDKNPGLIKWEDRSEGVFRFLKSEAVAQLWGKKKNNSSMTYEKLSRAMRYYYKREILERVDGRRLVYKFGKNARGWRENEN
Particulars: protein: recombinant; tags: N-terminal GST; dsDNA, one strand shown. The method, boiled down:
as §1

The target in a further assay is SPI1 (Homo sapiens, UniProt P17947 1-270). Particulars: protein: recombinant; tags: N-terminal GST; dsDNA, one strand shown. The gist of the method: as §1
The target of a further assay is SPIB (Homo sapiens, UniProt Q01892 1-262). Particulars: protein: recombinant; tags: N-terminal GST; dsDNA, one strand shown. The gist of the method: as §1
Chain of SPIB (Q01892 whole entry): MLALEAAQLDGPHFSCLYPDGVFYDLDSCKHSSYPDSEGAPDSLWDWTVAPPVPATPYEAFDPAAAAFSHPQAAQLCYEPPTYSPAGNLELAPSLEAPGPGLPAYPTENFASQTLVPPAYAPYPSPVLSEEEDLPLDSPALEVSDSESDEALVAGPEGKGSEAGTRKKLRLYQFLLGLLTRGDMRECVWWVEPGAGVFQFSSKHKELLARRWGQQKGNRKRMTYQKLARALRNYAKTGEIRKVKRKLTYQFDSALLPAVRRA
The target in the next assay is T6, ELK3 (Homo sapiens, UniProt P41970 1-407).
T6 sequence: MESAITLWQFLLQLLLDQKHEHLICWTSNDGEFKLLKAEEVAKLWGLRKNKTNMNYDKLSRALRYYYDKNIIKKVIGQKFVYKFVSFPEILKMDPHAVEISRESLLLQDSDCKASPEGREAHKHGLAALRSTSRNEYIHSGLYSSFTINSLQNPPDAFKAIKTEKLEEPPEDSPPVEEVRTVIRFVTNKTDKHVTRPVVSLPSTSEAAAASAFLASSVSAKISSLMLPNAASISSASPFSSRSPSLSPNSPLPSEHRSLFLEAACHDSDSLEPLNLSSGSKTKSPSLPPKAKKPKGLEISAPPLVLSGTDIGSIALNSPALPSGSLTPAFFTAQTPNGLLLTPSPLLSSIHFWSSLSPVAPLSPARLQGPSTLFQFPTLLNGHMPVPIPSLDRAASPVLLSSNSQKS
Particulars: protein: recombinant; tags: N-terminal GST; dsDNA, one strand shown. The gist of the method: as §1

Another assay deals with T7, FEV (Homo sapiens, UniProt Q99581 1-238).
T7 sequence: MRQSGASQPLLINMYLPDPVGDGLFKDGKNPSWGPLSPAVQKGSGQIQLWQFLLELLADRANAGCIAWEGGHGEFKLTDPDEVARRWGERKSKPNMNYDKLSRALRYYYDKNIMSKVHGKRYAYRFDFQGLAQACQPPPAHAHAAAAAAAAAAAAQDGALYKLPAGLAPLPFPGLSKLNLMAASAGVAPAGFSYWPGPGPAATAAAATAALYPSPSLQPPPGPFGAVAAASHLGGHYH
Particulars: protein: recombinant; tags: N-terminal GST; dsDNA, one strand shown. The gist of the method: as §1

The next assay has as its target ETV5 (Homo sapiens, UniProt P41161 1-510). Particulars: protein: recombinant; tags: N-terminal GST; dsDNA, one strand shown. The gist of the method: as §1
The next assay has as its target HSF1 (Homo sapiens, UniProt Q00613 1-529). Particulars: protein: recombinant; tags: N-terminal GST; chain copies: 3; dsDNA, one strand shown. The method, boiled down:
as §1

The next assay deals with T8, SPIC (Homo sapiens, UniProt Q8N5J4 1-248).
T8 sequence: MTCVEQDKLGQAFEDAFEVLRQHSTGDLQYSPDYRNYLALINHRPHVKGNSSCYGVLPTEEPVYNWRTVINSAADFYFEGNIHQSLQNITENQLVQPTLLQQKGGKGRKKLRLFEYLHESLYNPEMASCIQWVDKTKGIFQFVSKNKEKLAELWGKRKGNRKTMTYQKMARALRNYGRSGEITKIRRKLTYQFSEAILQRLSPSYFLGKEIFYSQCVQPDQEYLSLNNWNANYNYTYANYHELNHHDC
Particulars: protein: recombinant; tags: N-terminal GST; dsDNA, one strand shown. The gist of the method:
as §1

The next assay deals with ELF4 (Homo sapiens, UniProt Q99607 1-663). Particulars: protein: recombinant; tags: N-terminal GST; dsDNA, one strand shown. The gist of the method:
as §1

The target of a further assay is T9, ELK4 (Homo sapiens, UniProt P28324-2 1-405).
T9 sequence: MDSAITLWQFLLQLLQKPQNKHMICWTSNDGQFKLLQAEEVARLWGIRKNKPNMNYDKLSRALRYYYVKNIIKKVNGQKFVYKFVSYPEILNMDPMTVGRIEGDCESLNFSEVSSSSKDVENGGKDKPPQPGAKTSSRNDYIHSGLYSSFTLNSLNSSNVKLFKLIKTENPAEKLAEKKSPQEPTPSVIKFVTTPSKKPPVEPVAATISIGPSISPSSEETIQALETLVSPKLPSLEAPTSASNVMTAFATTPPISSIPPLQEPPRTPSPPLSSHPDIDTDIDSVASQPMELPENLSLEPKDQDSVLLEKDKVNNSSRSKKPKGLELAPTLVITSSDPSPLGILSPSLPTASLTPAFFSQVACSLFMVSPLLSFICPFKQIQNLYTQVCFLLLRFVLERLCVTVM
Particulars: protein: recombinant; tags: N-terminal GST; dsDNA, one strand shown. The method, boiled down:
as §1

In the next assay the target is T10, ETV2 (Homo sapiens, UniProt O00321 1-342).
T10 sequence: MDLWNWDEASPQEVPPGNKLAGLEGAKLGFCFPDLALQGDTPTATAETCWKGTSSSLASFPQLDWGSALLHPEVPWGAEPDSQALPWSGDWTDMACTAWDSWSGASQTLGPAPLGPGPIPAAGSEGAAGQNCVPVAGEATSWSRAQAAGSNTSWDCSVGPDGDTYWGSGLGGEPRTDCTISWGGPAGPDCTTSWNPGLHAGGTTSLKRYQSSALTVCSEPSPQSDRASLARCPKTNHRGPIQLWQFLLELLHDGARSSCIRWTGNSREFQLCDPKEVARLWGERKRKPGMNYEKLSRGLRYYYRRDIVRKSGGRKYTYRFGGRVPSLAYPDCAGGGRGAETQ
Particulars: protein: recombinant; tags: N-terminal GST; dsDNA, one strand shown. The method, boiled down:
as §1

The next assay concerns the target T11, ELF3 (Homo sapiens, UniProt P78545 1-371).
T11 sequence: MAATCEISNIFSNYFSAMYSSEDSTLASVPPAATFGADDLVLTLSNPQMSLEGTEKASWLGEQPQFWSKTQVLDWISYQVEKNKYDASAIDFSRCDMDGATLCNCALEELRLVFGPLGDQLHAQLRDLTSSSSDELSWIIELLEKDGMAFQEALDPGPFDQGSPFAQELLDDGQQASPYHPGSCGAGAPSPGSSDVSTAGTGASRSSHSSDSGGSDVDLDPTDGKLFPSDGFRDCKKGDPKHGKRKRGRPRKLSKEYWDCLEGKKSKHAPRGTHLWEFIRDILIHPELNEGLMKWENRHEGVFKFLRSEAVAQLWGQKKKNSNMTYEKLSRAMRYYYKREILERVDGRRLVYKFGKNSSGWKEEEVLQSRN
Particulars: protein: recombinant; tags: N-terminal GST; dsDNA, one strand shown. The gist of the method:
as §1

A further assay concerns the target ETV1 (Homo sapiens, UniProt P50549 1-477). Particulars: protein: recombinant; tags: N-terminal GST; dsDNA, one strand shown. The method, boiled down:
as §1

Chain of ETV5 (P41161 whole entry): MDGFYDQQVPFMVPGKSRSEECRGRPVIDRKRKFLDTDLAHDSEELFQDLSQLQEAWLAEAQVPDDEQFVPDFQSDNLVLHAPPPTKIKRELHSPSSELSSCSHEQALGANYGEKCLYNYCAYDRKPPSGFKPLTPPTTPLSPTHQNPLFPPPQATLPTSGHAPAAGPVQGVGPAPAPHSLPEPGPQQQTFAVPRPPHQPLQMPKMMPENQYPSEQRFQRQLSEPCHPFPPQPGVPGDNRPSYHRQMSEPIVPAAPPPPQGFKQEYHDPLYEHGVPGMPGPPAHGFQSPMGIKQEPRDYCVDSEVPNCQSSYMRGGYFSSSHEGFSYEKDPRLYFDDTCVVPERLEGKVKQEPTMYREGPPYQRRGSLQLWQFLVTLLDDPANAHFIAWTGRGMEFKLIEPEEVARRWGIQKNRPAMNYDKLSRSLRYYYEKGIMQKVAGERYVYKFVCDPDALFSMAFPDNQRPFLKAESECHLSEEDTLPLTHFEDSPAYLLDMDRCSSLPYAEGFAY
Chain of HSF1 (Q00613 whole entry): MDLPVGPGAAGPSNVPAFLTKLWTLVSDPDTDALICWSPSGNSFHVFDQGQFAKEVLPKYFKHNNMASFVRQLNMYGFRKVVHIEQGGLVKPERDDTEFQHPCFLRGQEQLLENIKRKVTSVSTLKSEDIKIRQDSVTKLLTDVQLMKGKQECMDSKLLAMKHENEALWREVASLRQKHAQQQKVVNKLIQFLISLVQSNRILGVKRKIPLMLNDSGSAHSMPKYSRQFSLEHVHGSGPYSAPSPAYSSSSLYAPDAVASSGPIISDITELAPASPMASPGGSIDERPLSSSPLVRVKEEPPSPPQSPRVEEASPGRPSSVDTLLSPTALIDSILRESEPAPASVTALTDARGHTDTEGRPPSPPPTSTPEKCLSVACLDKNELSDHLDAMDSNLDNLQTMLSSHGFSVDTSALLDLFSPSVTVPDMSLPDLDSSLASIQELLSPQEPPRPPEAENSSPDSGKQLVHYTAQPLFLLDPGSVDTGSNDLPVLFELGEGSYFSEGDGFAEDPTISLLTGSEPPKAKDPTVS
Chain of ELF1 (P32519 whole entry): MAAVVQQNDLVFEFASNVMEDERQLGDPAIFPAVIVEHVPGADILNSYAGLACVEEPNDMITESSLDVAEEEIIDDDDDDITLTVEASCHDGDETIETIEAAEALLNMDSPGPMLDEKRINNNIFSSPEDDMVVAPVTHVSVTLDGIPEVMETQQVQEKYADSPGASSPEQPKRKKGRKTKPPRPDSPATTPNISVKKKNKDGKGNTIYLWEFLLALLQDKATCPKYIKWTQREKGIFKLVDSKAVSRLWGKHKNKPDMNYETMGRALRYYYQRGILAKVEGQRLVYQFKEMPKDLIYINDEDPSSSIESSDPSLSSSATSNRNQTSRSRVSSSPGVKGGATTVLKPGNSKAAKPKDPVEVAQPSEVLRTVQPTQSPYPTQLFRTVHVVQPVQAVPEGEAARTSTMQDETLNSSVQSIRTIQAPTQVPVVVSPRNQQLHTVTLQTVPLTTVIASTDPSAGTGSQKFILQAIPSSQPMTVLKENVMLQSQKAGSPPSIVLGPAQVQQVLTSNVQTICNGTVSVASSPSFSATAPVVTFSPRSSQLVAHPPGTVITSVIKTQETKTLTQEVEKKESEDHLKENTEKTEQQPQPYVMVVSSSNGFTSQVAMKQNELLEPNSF
Chain of ETV1 (P50549 whole entry): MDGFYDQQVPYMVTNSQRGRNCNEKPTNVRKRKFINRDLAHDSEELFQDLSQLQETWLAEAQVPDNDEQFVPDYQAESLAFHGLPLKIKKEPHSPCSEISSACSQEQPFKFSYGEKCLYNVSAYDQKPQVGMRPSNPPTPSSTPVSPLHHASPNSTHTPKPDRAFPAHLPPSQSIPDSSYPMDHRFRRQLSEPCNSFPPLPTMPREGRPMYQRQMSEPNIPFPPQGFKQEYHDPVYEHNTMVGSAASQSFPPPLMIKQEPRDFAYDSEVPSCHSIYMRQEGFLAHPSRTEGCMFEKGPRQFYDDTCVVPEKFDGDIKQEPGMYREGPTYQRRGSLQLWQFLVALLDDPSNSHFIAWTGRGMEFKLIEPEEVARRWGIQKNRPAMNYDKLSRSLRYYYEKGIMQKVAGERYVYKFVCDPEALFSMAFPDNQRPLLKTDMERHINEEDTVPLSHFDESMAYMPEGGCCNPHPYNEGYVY
Chain of ELF4 (Q99607 whole entry): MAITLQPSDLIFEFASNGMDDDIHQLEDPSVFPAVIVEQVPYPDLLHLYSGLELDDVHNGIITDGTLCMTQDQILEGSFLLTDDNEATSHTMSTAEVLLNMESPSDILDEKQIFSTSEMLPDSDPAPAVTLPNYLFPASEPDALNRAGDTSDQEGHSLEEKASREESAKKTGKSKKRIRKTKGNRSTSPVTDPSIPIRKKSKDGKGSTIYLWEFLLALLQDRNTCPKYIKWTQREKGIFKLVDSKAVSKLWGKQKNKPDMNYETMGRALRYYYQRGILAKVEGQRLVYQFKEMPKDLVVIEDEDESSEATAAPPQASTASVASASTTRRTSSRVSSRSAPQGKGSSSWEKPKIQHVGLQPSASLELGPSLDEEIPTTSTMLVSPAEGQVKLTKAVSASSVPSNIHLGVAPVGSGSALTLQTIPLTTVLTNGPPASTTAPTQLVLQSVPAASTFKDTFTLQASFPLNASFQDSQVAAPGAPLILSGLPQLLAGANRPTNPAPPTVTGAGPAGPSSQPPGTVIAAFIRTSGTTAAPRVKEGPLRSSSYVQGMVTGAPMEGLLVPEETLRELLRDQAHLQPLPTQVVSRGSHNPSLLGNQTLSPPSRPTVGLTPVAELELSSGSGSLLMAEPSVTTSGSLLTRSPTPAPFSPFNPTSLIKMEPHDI

For CCACTC, the binding signal in the assay with FLI1 was 1.23 fold enrichment (6-mer frequency, TF over GST control); in the assay with ELK1 it was 1.32 fold enrichment (6-mer frequency, TF over GST control); in the assay with GABPA, 1.29 fold enrichment (6-mer frequency, TF over GST control); with ERG it was 1.19 fold enrichment (6-mer frequency, TF over GST control); with ELF1, 1.28 fold enrichment (6-mer frequency, TF over GST control); with EHF, 1.16 fold enrichment (6-mer frequency, TF over GST control). Further, the binding signal in the assay with SPI1 was 1.09 fold enrichment (6-mer frequency, TF over GST control); with SPIB, 1.16 fold enrichment (6-mer frequency, TF over GST control); with ELK3 it was 1.3 fold enrichment (6-mer frequency, TF over GST control); with FEV it was 1.27 fold enrichment (6-mer frequency, TF over GST control); with ETV5, 1.23 fold enrichment (6-mer frequency, TF over GST control); with HSF1 it was 1.05 fold enrichment (6-mer frequency, TF over GST control). In addition, the binding signal is 1.27 fold enrichment (6-mer frequency, TF over GST control) in the assay with SPIC; 1.29 fold enrichment (6-mer frequency, TF over GST control) with ELF4; 1.49 fold enrichment (6-mer frequency, TF over GST control) in the assay with ELK4; 1.18 fold enrichment (6-mer frequency, TF over GST control) in the assay with ETV2; 1.14 fold enrichment (6-mer frequency, TF over GST control) with ELF3; 1.17 fold enrichment (6-mer frequency, TF over GST control) in the assay with ETV1.
